The text below walks through data of PubChem BioAssay (NCI).

Values joined by “and” are separate entries in the source; they are usually repeats but may differ in a detail not shown here. Identical values can stand only once. Compounds without any hit were thinned out: in the full panel of roughly 83,000, 20% have a hit.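 Note: values are percent growth. 100 is the growth of untreated cells, values between 100 and 0 indicate rising inhibition; between -100 and 0 indicates cell death.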 Active and inactive are the calls of the source. The calls were made as follows: active = growth percent below 10; inactive = the rest.

Among the test systems are NCI-H226 lung; NCI-H322M lung; HOP-62 NSCLC; NCI-H460 lung; HOP-92 NSCLC; NCI-H522 lung; A549/ATCC NSCLC; 786-0 renal; COLO 205 colon; DU-145 prostate; K-562 leukemia; MALME-3M melanoma; MDA-MB-231 breast; RXF 393 renal; SF-268 CNS; SF-295 CNS; SF-539 CNS; UACC-257 melanoma; M14 melanoma.
Experiment in all cases: NCI-60 one-dose screen, 48 h (100 = growth as untreated, 0 = no growth, -100 = all killed)
What all share (conditions): 10 µM unless noted

Consider `O=C(CCCN1CCC2(CC1)C(=O)NCN2c1ccccc1)c1ccc(F)cc1`, for which the growth in the assay with NCI-H226 lung is 117% (inactive) and 102% (inactive); with NCI-H322M lung, 97.5% (inactive) and 81.5% (inactive); in the assay with HOP-62 NSCLC, 79.1% (inactive) and -10.2% (active); in the assay on NCI-H460 lung, 108% (inactive) and 94.1% (inactive); in the assay with HOP-92 NSCLC, 96.7% (inactive) and 67.2% (inactive); with NCI-H522 lung, 108% (inactive) and 80.4% (inactive). Further, the growth in the assay with A549/ATCC NSCLC was 103% (inactive) and 89.3% (inactive); in the assay on 786-0 renal, 101% (inactive) and 88.3% (inactive); in the assay on COLO 205 colon it was 34.3% (inactive) and -64.9% (active); in the assay on DU-145 prostate, 79% (inactive) and 34% (inactive); with K-562 leukemia it was 86% (inactive) and 85.1% (inactive); in the assay on MALME-3M melanoma, 96.1% (inactive) and 92.9% (inactive). Also, the growth in the assay with MDA-MB-231 breast was 103% (inactive) and 74.2% (inactive); in the assay on RXF 393 renal, 116% (inactive) and 105% (inactive); in the assay with SF-268 CNS it was 91.1% (inactive) and 62.8% (inactive); with SF-295 CNS it was 96.3% (inactive) and 63.4% (inactive); in the assay with SF-539 CNS, 124% (inactive) and 62.6% (inactive); in the assay on UACC-257 melanoma, 33.6% (inactive) and 21.6% (inactive).

As for `C[C@]12CCc3nc(-c4ccc(O)c(O)c4)sc3C1=CC[C@@H]1[C@@H]2CC[C@]2(C)C(=O)CC[C@@H]12`, the growth with NCI-H226 lung was 65% (inactive); in the assay on NCI-H322M lung, 80% (inactive); in the assay with HOP-62 NSCLC, 80.8% (inactive); with NCI-H460 lung it was 93.8% (inactive); in the assay on HOP-92 NSCLC it was 56.3% (inactive); in the assay on NCI-H522 lung it was 8.61% (active). Besides, the growth with A549/ATCC NSCLC was 61.2% (inactive); with 786-0 renal, 75.3% (inactive); in the assay with COLO 205 colon, 55.4% (inactive); with DU-145 prostate it was 75.3% (inactive); in the assay with K-562 leukemia, 56% (inactive); in the assay on MALME-3M melanoma it was 62.9% (inactive). In addition, the growth in the assay with MDA-MB-231 breast is 56% (inactive); in the assay on RXF 393 renal, 91.2% (inactive); in the assay on SF-268 CNS, 81.5% (inactive); in the assay on SF-295 CNS it was 104% (inactive); with SF-539 CNS it was 56.4% (inactive); with UACC-257 melanoma, 91.4% (inactive). The growth in the assay with M14 melanoma was 63.1% (inactive).

For the compound `CC[C@H](C)[C@H](NC(=O)[C@H]1CCCCN1C)C(=O)N(C)[C@H](C[C@@H](OC(C)=O)c1nc(C(=O)N[C@@H](Cc2ccccc2)C[C@H](C)C(=O)O)cs1)C(C)C`, the growth is 11.6% (inactive) in the assay on NCI-H226 lung; 51.5% (inactive) with NCI-H322M lung; 12.2% (inactive) with HOP-62 NSCLC; 11% (inactive) in the assay with NCI-H460 lung; 14.8% (inactive) with HOP-92 NSCLC; -47.1% (active) in the assay on NCI-H522 lung. Moreover, the growth was 10.2% (inactive) in the assay with A549/ATCC NSCLC; 15.6% (inactive) in the assay with 786-0 renal; -80.3% (active) in the assay with COLO 205 colon; 4.56% (active) in the assay on DU-145 prostate; 7.63% (active) in the assay with K-562 leukemia; 55.2% (inactive) with MALME-3M melanoma. Further, the growth is 28.2% (inactive) in the assay on MDA-MB-231 breast; 35.3% (inactive) with RXF 393 renal; 34.2% (inactive) in the assay on SF-268 CNS; 8.04% (active) in the assay on SF-295 CNS; -10.5% (active) in the assay with SF-539 CNS; 49.3% (inactive) with UACC-257 melanoma.

Turning to `CN1CCN(c2ccc(Cl)cc2)CC1`, the growth in the assay with NCI-H226 lung was 93.8% (inactive); in the assay on NCI-H322M lung, 94.2% (inactive); in the assay on HOP-62 NSCLC, 93.1% (inactive); with NCI-H460 lung, 44.6% (inactive); in the assay on HOP-92 NSCLC it was 93.7% (inactive); in the assay with NCI-H522 lung, 44.3% (inactive). Besides, the growth is 69.1% (inactive) in the assay on A549/ATCC NSCLC; 104% (inactive) in the assay with 786-0 renal; 89.8% (inactive) in the assay with COLO 205 colon; 6.91% (active) in the assay on DU-145 prostate; 70.3% (inactive) with K-562 leukemia; 126% (inactive) in the assay on MALME-3M melanoma. Moreover, the growth in the assay with MDA-MB-231 breast is 105% (inactive); with RXF 393 renal, 66.9% (inactive); in the assay with SF-268 CNS, 88.5% (inactive); in the assay on SF-295 CNS it was 57% (inactive); with SF-539 CNS, 97.2% (inactive); with UACC-257 melanoma it was 84.4% (inactive). Moreover, in the assay with M14 melanoma, the growth was 101% (inactive).

On to `C[C@]12CC[C@H]3[C@@H](C[C@@H]4SC(Nc5ccccc5)=N[C@@]45C/C(=N/O)CC[C@]35C)[C@@H]1CCC2=O`, for which the growth in the assay with NCI-H226 lung was 114% (inactive); in the assay on NCI-H322M lung, 94.5% (inactive); in the assay on NCI-H460 lung, 56.4% (inactive); in the assay with HOP-92 NSCLC, 107% (inactive); in the assay with NCI-H522 lung it was 71.5% (inactive); in the assay with A549/ATCC NSCLC, 88.9% (inactive). The growth in the assay on 786-0 renal was 18.4% (inactive); in the assay with COLO 205 colon, 97% (inactive); in the assay with DU-145 prostate it was 29.8% (inactive); in the assay on K-562 leukemia, 12.5% (inactive); in the assay on MALME-3M melanoma it was 83.8% (inactive); in the assay on MDA-MB-231 breast, 78.2% (inactive). In addition, the growth is 28.8% (inactive) in the assay on RXF 393 renal; 57.7% (inactive) in the assay with SF-268 CNS; 55.7% (inactive) with SF-295 CNS; 44.2% (inactive) in the assay with SF-539 CNS; 99.9% (inactive) in the assay with UACC-257 melanoma; 68.5% (inactive) with M14 melanoma.

For the compound `Nc1ccc2c(c1)Cc1cc(N)ccc1-2`, the growth with NCI-H226 lung is 91.4% (inactive); with NCI-H322M lung, 90% (inactive); with HOP-62 NSCLC it was 87.1% (inactive); with NCI-H460 lung it was 93.1% (inactive); in the assay on HOP-92 NSCLC, 76.5% (inactive); in the assay with NCI-H522 lung, 92.8% (inactive). Moreover, the growth in the assay on A549/ATCC NSCLC was 84.3% (inactive); in the assay with 786-0 renal, 105% (inactive); in the assay with COLO 205 colon it was 90% (inactive); with DU-145 prostate, 107% (inactive); with K-562 leukemia, 112% (inactive); with MALME-3M melanoma, 85.7% (inactive). Besides, the growth with MDA-MB-231 breast was 75.6% (inactive); with RXF 393 renal it was 87.9% (inactive); in the assay on SF-268 CNS, 95.4% (inactive); with SF-295 CNS, 100% (inactive); with SF-539 CNS, 96.8% (inactive); with UACC-257 melanoma, 91.3% (inactive). In addition, the growth with M14 melanoma was 92.7% (inactive).

As for `Cc1cc[c-]cc1.Fc1c[c-]c(-c2ccccn2)c(F)c1.N#CCC[PH+](CCC#N)c1ccccc1.[Pt+2]`, the growth with NCI-H226 lung is 72.3% (inactive); with NCI-H322M lung it was 79.4% (inactive); in the assay with NCI-H460 lung, 43.1% (inactive); in the assay with HOP-92 NSCLC, 16.3% (inactive); in the assay on NCI-H522 lung, 16% (inactive); with A549/ATCC NSCLC it was 50.5% (inactive). For the same compound, the growth in the assay with 786-0 renal was 48.9% (inactive); with COLO 205 colon, 12.5% (inactive); in the assay on DU-145 prostate it was 57.6% (inactive); in the assay on K-562 leukemia, 11.6% (inactive); with MALME-3M melanoma, 0.385% (active); in the assay on MDA-MB-231 breast, 13.7% (inactive). In addition, the growth in the assay on RXF 393 renal was -36% (active); in the assay on SF-268 CNS it was 46% (inactive); in the assay with SF-295 CNS it was 85.2% (inactive); in the assay with SF-539 CNS, 48.3% (inactive); in the assay on UACC-257 melanoma it was 62.4% (inactive); in the assay with M14 melanoma, 21.9% (inactive).
